These results are taken from PubChem BioAssay.

Structures are written as SMILES. Calls of active or inactive are those of the source. The rule behind the calls is not given here.

The target of this test is Pantothenate synthetase (Mycobacterium tuberculosis (strain ATCC 25618 / H37Rv)) (UniProt P9WIL5). The test is described as follows: Coupled enzyme confirmation of inhibitors against recombinant Mtb PanC (AID 375).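 Note: 0% = full reaction with vehicle and 100% = no enzyme background.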 Conditions: coupled enzyme assay; at 10 µM, active compounds read high.
Chain of Pantothenate synthetase (Mycobacterium tuberculosis (strain ATCC 25618 / H37Rv)) (P9WIL5 whole entry, looked up): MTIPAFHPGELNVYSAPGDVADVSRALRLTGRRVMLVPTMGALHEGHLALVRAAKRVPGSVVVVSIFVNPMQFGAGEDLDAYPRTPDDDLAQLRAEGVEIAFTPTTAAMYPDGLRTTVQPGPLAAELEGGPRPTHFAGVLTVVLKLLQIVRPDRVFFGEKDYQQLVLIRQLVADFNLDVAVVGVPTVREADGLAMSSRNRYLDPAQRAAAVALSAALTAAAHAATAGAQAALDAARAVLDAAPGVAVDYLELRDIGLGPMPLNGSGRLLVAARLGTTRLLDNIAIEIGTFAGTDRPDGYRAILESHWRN
By inhibition is commonly meant the percentage by which the read-out fell short of the control. `O=C(Nc1ccc2c(c1)OCO2)c1cc2ncc(Br)cn2n1`: the inhibition is 3% (inactive). Under `COc1ccccc1N1CCN(C(=O)CSc2nc3ncnc(N)c3[nH]2)CC1` stands 8% (inactive); under `COC(=O)c1c(NC(=O)CCc2ccc(C)o2)sc(C)c1C`, 1% (inactive). The same measure for `CC1=C(C)[N+](=O)C2CCCCC2N1[O-]` (stereo not given): 3% (inactive). Under `Cc1cc(C)cc(NC(=O)N2CCC(c3nc4ccccc4o3)CC2)c1` stands 7% (inactive); under `COCCNC(=O)CN1CCC(NC(=O)Nc2ccc(C(F)(F)F)cc2)CC1`, 4% (inactive); under `COc1ccc(N=c2scc(-c3ccc(S(=O)(=O)N4CCOCC4)cc3)n2CCCO)cc1`, 0% (inactive).

On to `CCn1c(=N)n(CC(=O)c2ccco2)c2ccccc21`, for which the inhibition was 0% (inactive). Under `CCOC(=O)CN1CC23C=CC(O2)C(C(=O)NCc2ccc(F)cc2)C3C1=O` (stereo not given) stands 0% (inactive); under `CCOC(=O)c1nnn(CC(=O)Nc2cccc(OC)c2)c1C(=O)OCC`, 9% (inactive); under `C/C(N)=C(/C#N)C(=O)COC(=O)COc1ccc(Cl)cc1`, 5% (inactive).

On to `COc1cc(NS(=O)(=O)c2ccc(N)cc2)ncn1`, for which the inhibition is 0% (inactive).

`CC1=C(C(=O)Nc2cccnc2)C(c2ccc(C(C)C)cc2)n2ncnc2N1` (stereo not given): the inhibition is 1% (inactive). The same measure for `O=C(Cc1ccc(Br)cc1)N1CCCCCC1`: 1% (inactive); for `CCOC(=O)c1sc(NC(=O)CSc2n[nH]c(-c3ccccc3)n2)c(C#N)c1C`: 11% (inactive).

For `CCn1c(C)c(CCC(=O)O)c(=O)n2nc(-c3ccccc3OC)cc12`, the inhibition is 0% (inactive). The same measure for `CCC(=O)Oc1ccc2c(C)cc(=O)oc2c1C`: 2% (inactive).

For the molecule `CCOC(=O)c1c(N)nn(C(=O)C(C)C)c1-c1ccccc1`, the inhibition was 0% (inactive).

Consider `CCOc1ccccc1C1C(C(=O)Nc2ccc(OC)cc2)=C(C)Nc2nc(CCCO)nn21` (stereo not given), for which the inhibition is 0% (inactive). Under `CC(=O)Nc1ccc(S(=O)(=O)N2CCN=C2C)cc1` stands 3% (inactive). Regarding `CC(c1ccco1)N(C(=O)c1ccc(S(=O)(=O)N2CCCCC2)cc1)c1ccccn1` (stereo not given), the inhibition was 2% (inactive).

Turning to `COC(=O)CNc1nc(C2CC2)nc2c1nnn2Cc1ccccc1Cl`, the inhibition is 6% (inactive). The same measure for `Cc1c(NC(=O)c2ccc(CN3CCc4ccccc4C3)cc2)c(=O)n(-c2ccccc2)n1C`: 0% (inactive); for `CCN(CC)c1ncc(C)c(=O)[nH]1`: 1% (inactive); for `NS(=O)(=O)c1ccc(NCc2c(F)cccc2Cl)cc1`: 2% (inactive).

For the molecule `CN(c1cccc(NC(=O)COc2ccccc2)c1)S(C)(=O)=O`, the inhibition was 6% (inactive). On to `Cc1ccc(C)n1-n1c(C)nc2sc(-c3ccccc3)cc2c1=O`, for which the inhibition was 0% (inactive). Under `CCCCn1c(CN2CCN(c3ccc(F)cc3)CC2)nc2c1c(=O)n(C)c(=O)n2C` stands 2% (inactive); under `O=c1c(-c2ccc(F)cc2)coc2c3c(ccc12)OCCO3`, 11% (inactive); under `CCCNS(=O)(=O)c1ccc(OCC(=O)NCc2ccc3c(c2)OCO3)cc1`, 2% (inactive). Under `CCCC(=O)NCCc1cc2c(C)ccc(C)c2[nH]c1=O` stands 0% (inactive); under `CN(C(=O)COC(=O)C1CCN(S(=O)(=O)c2cccs2)CC1)C1CCS(=O)(=O)C1` (stereo not given), 7% (inactive); under `COc1cc2c(cc1OC)C(c1ccccc1O)N(C1CC(=O)N(c3ccccc3)C1=O)CC2` (stereo not given), 0% (inactive).

Consider `COc1cc(C2N3CC4(C)CN2CC(C)(C3)C4)ccc1O` (stereo not given), for which the inhibition is 0% (inactive). Under `CCOc1cc2[nH]c(=O)n(CCCCC(=O)N3CCCCCC3)c(=O)c2cc1OCC` stands 2% (inactive); under `Cc1cn([C@H]2C[C@H](N=[N+]=[N-])[C@@H](CO)O2)c(=O)[nH]c1=O`, 0% (inactive). Under `C[C@H](NC(=O)NCc1cccs1)C(=O)O` stands 0% (inactive). As to `COCCn1c(CN(Cc2ccccc2)Cc2ccccc2)nc2c1c(=O)n(C)c(=O)n2C`, the inhibition is 0% (inactive). Take `N#CC1=C(N)SC(N)=C(C#N)C1c1ccc(C(F)(F)F)cc1`: the inhibition is 0% (inactive).

On to `O=S(=O)(c1ccc(OCC(O)CN2CCN(c3ccccc3)CC2)cc1)N1CCOCC1` (stereo not given), for which the inhibition was 7% (inactive).
